# NPC1 promoter act: qHTS Assay for NPC1 Promoter Activators | Huh7 NPC1 promoter luciferase reporter, 24 h | Potency, µM (doses to about 9.22 µM), without a hit: top-dose activation, hits mostly activators | actives 2.4% (n = 320,000); also: % of control where 0% means no effect; nearly all actives have a fitted effect of over 60% in size
#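 Readout is luciferase luminescence, reflecting NPC1 promoter activation in stably transfected Huh7 cells after 24 h compound exposure at 37 °C in reduced-serum medium with 10% FBS.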
# FLuc counter: qHTS profiling assay for firefly luciferase inhibitor/activator using purifed enzyme and Km concentrations of substrates (counterscreen for miR-21 project); Luciferin 4-monooxygenase (Photinus pyralis), P08659; purified FLuc, Km substrates, luminescence inhibition; Potency, µM (highest dose often 57.5 µM), without a hit: at the top dose activity change, negative = inhibition, hits mostly inhibitors; actives 6.9% (n = 360,000); AID 588342, 2011;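 also: plate controls were vehicle for no effect and reference inhibitor for full effect; nearly all actives have a fitted effect of over 55% in size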
# Target sequence (P08659 whole entry, looked up): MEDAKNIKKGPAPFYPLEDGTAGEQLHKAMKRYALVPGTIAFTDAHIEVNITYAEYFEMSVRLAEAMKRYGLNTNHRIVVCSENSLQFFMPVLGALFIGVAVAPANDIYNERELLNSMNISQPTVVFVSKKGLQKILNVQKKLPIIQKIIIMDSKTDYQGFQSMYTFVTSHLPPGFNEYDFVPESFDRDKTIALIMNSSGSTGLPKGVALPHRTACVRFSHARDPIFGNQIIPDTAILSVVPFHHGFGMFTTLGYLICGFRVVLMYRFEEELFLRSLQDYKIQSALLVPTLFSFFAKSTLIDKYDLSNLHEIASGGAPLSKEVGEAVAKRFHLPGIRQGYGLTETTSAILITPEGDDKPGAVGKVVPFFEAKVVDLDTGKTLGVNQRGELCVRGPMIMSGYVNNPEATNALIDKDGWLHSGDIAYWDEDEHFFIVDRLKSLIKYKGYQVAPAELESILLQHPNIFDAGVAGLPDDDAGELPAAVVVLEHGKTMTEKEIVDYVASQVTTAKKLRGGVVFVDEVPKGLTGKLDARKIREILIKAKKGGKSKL
#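 Purified P. pyralis luciferase, 10 nM final, with Km-level 10 uM D-luciferin and 10 uM ATP in 50 mM Tris acetate pH 7.5, 10 mM Mg acetate, 0.01% Tween-20, 0.05% BSA; 6-point qHTS titration about 60 µM downward; luminescence read.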
# KinaseGlo FLuc: Counterscreen for Luciferase (Kinase-Glo TM) Inhibition; Luciferin 4-monooxygenase (Photuris pensylvanica), Q27757; Kinase-Glo luciferase, ATP luminescence, 8 min; actives 0.28% (n = 200,000); AID 1379, 2008; Potency, µM (doses to about 38.3 µM), for the others: at the top dose activity change, negative = inhibition, hits mostly inhibitors; also: % is scaled to controls: 0 for no effect and ±100 for the full control effect; nearly all actives have a fitted effect of over 60% in size
#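 Kinase-Glo luciferase light output from ATP and luciferin was measured with 10 uM ATP, within the enzyme's linear range. Buffer: 50 mM imidazole pH 7.2, 50 mM KCl, 7 mM MgCl2, 0.01% Tween 20, 0.05% BSA; luminescence read after 8 min at ambient temperature.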
# Rab9 promoter act: qHTS Assay for Rab9 Promoter Activators | Huh7 Rab9 promoter-luciferase reporter, luminescence, 24 h | Potency, µM (highest dose often 9.22 µM), for inactives: at the top dose activation, negative = inhibition, actives largely listed as activators | actives 2.8% (n = 320,000) | AID 485297, 2010; also: % of control where 0% means no effect; nearly all actives have a fitted effect of over 60% in size
#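 Steps: seed 1500 Huh7 Rab9-luc cells per well, rest 2 h at 37 °C; add compound in DMSO; incubate 24 h; add luciferase reagent, 10 min ambient; read luminescence.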
# ELG1 genotoxic: qHTS screen for small molecules that induce genotoxicity in human embryonic kidney (HEK293T) cells expressing luciferase-tagged ELG1 | HEK293T ELG1-luciferase reporter, luminescence, 16 h | Potency, µM (series often up to 46 µM), for the others: at the top dose activity change, positive = activation, most hits filed as activators | actives 1.3% (n = 330,000); also: % of control where 0% means no effect; nearly all actives have a fitted effect of over 60% in size
#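 Quantitative HTS format in 1536-well plates. HEK293T ELG1-luciferase reporter cells receive test compound and are incubated 16 hr at 37 °C, 5% CO2; ONE-Glo added, 30 min room temperature, then luminescence read.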
# SMN2 splice enh: qHTS Assay for Enhancers of SMN2 Splice Variant Expression. HEK293 SMN2-luciferase splicing reporter, luminescence, 30-36 h. actives 2.8% (n = 210,000). Potency, µM (top dose mostly 46.1 µM), inactives show at the highest dose activity change, positive = activation, actives largely listed as activators. AID 1458, 2008; also: % of control where 0% means no effect; nearly all actives have a fitted effect of over 55% in size
#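 qHTS luciferase splicing reporter: luminescence rises when SMN2 exon 7 is included in transfected HEK293 cells. Compound exposure lasted 30-36 h at 37C, with 4.5 mM final sodium butyrate as control, followed by a ONE-Glo read.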
# * = called active by the depositor; ? = inconclusive; nt = not tested or not shown; [ ] = dose if it differs, or a comment. Sampled rows, rich in hits. Any-hit rate of the full collection: about 7.5%. Calls follow the shape of the dose curve; as a rule, active = well fitted curve in the direction sought with a large enough effect; inconclusive = small, poorly fitted or top-dose-only effect, or another doubt; inactive = no such curve, though single readings can be large; an effect the other way counts as inactive or inconclusive. Potency is read from the fitted curve at half-maximal effect.
SMILES,NPC1 promoter act,FLuc counter,KinaseGlo FLuc,Rab9 promoter act,ELG1 genotoxic,SMN2 splice enh
CN(C)/C=C1\C(=O)N(c2ccc(Cl)cc2)CS1(=O)=O,3.16µM*,16.9µM*,-9.1%,?,?,29.1%
Cc1ccc(C(=O)N2CCN(c3ccc(F)cc3)CC2)cc1NC(=O)c1nsc2ccccc12,nt,-3.9%,nt,nt,nt,nt
O=C(Nc1ccc(C(=O)Oc2ccccc2)c(O)c1)c1ccco1,?,7.57µM*,-24.3%,2.24µM*,?,?
CC(C)OCCCNC(=O)CN1C(=O)CSc2ccc(S(=O)(=O)N3CCCCC3)cc21,-0.7%,0.8%,nt,5.9%,0.2%[9.26 µM],nt
COc1ccc(/C=N/NC(=O)c2cc(C34CC5CC(CC(C5)C3)C4)[nH]n2)cc1OC,-5.0%,?,-1.4%,-3.2%,3.1%,5.3%
Cc1cc(C)c2c(N)c(C(=O)NCC3CCCCC3)sc2n1,?,23.9µM*,-6.1%,?,11.2µM*,11.2µM*
CN1CCN(c2ccc(NC(=O)c3ccc4c(c3)OCO4)cc2)CC1,2.51µM*,10.7µM*,-5.3%,1.78µM*,?,?
CCCC(=O)Nc1ccc(Br)cn1,0.4%,-4.4%,-1.5%,24.1%,-6.5%,23.1%
COc1cccc(NC(=O)/C=C/c2ccco2)c1,?,10.7µM*,?,2.51µM*,?,12.6µM*
CCN=C1NN=C(c2c[nH]c3ccccc23)CS1,3.55µM*,6.01µM*,-4.1%,1.12µM*,?,nt
CCC(=O)Oc1ccc(C(=O)Nc2ccc([N+](=O)[O-])cc2)cc1,2.82µM*,-11.4%,-1.1%,?,9.0%,14.1µM*
C=CCNC(=O)NC(=O)CN1C(=O)NC(c2ccccc2)(c2ccccc2)C1=O,-1.4%,1.7%,nt,-5.0%,10.6%,nt
CCc1ccc(S(=O)(=O)Nc2ccc(O)c(C(=O)O)c2)cc1,nt,nt,-1.1%,nt,nt,nt
CCOCCOC(=O)COc1ccc(N2C(=O)c3ccccc3C2=O)cc1,-6.5%,19µM*,-5.0%,-5.9%,-6.8%,2.3%
COc1ccc2nc(NC(=O)CSc3n[nH]c(N)n3)sc2c1,?,9.53µM*,nt,?,14.6µM*,nt
COc1ccc(/C(N)=N/OC(=O)Cc2cccs2)cc1,?,12µM*,0.3%,3.16µM*,?,?
CC(=O)NC(C)C(=O)OCC(=O)c1ccc(-c2ccccc2)cc1 (centres undefined),-3.1%,13.5µM*,2.9%,-3.7%,11.3%,7.1%
CC[C@@H](C)[C@H]1O[C@]2(CC[C@H]1C)C[C@@H]1C[C@@H](CC=C(C)[C@@H](O[C@H]3C[C@H](OC)[C@@H](O[C@H]4C[C@H](OC)[C@@H](O)[C@H](C)O4)[C@H](C)O3)[C@@H](C)C=CC=C3CO[C@@H]4[C@H](O)C(C)=C[C@@H](C(=O)O1)[C@]34O)O2,-38.6%[46.1 µM],nt,nt,-43.1%[46.1 µM],nt,nt
CCOC(=O)c1ccc(S(=O)(=O)N2CCN(C3CC(=O)N(c4ccccc4C(F)(F)F)C3=O)CC2)cc1 (centres undefined),-0.6%,2.9%,nt,-3.9%,-0.3%,nt
COc1ccc(OCC(=O)OCC(=O)Nc2ccc3[nH]c(=O)[nH]c3c2)cc1,-2.9%,1.1%,nt,-2.4%,-1.4%,nt
Cc1ccc(C)c(OCc2cc(C(=O)N3CCN(c4ccccc4)CC3)no2)c1,2.82µM*,19µM*,nt,3.98µM*,29.5%,nt
Cc1ccc(O)c(C2=NCCNC(C(F)(F)F)=C2)c1,-2.1%,4.9%,-1.7%,-7.2%,-2.8%,-8.4%
O=C(NCC(c1cccnc1)N1CCN(Cc2ccccc2)CC1)C(=O)Nc1ccc(Cl)cc1 (centres undefined),nt,-10.2%,nt,nt,nt,nt
CCOC(=O)Cc1nnc(NC(=O)c2ccccc2OC)s1,6.7%,16.9µM*,-5.0%,-32.6%,12.7%,-7.8%
CCc1ccc(C2=CC(c3cccc(OC)c3OC)n3c(nc4ccccc43)N2)cc1 (centres undefined),nt,4.26µM*,nt,nt,nt,nt
O=C(c1ccccc1)c1ccc2cc(O)ccc2c1,?,15.1µM*,nt,?,?,nt
CCOc1ccc(S(=O)(=O)Nc2cc(Cl)ccc2OC)c2cccnc12,nt,-18.9%,nt,nt,nt,3.1%
Cc1ccc(NC(=O)N2CCC(C(=O)c3ccc(F)cc3)CC2)cc1,-0.3%,-16.3%,nt,0.1%,-10.1%,nt
CN(CC(=O)Nc1cccc(F)c1)C(=O)c1cc(S(=O)(=O)N(C)C)ccc1N1CCCC1,-2.9%,1.1%,nt,-0.9%,-4.1%,nt

# High-throughput results: PubChem, National Center for Advancing Translational Sciences (NCATS)
